{
  "source": "ChEMBL document CHEMBL3988442",
  "about": "“University of Dundee, Small-Polar-MMV Screening Library” (2021)",
  "note": "Out of some 38,000 compounds screened, about 1,200 (3.2%) showed an effect of 50% or more. The median lay at about -58%. This is one part of a sample in which strong results are shown more often than they occur.",
  "data": [
    {"tested_on": "Plasmodium falciparum", "test": "Calibr Malaria Delayed Death Assay SOP", "type": "functional, organism-based", "design": "scale not given: in the data most compounds retested in dose-response had high values", "details": "concentration 4.99e-06 (unit not given; other assays of the set use mol/L)", "units": {"Percent Effect": "%"}, "values": [
      {"compound": "O=C(c1cc(C2CC2)[nH]n1)N1CCN(Cc2ccccc2)CC1", "Percent Effect": -79.8},
      {"compound": "Nc1ncncc1-c1noc([C@@H]2CCCN2CCCc2ccccc2)n1", "Percent Effect": -66.01},
      {"compound": "Cn1cnnc1CC1CCN(Cc2nn(C)c3cccc(Cl)c23)CC1", "Percent Effect": -15.19},
      {"compound": "CN(C)c1ccc(C(=O)N2CCCC2c2cnn(C)c2)cn1", "note": "(stereo not given)", "Percent Effect": -130.6},
      {"compound": "COc1ccccc1C1(CNCc2ccc(C#N)cc2)CCOCC1", "Percent Effect": 76},
      {"compound": "COCCN1C[C@@H]2CN(C(=O)[C@H]3CCCO3)C[C@@H]2C1=O", "Percent Effect": -140.9},
      {"compound": "CC(C(=O)Nc1sccc1C(N)=O)N(C)CCOc1ccccc1", "note": "(stereo not given)", "Percent Effect": 2.405},
      {"compound": "CC(=O)N1CCO[C@@H]2CN(Cc3cccc(Cl)c3)C[C@@H]2C1.O=C(O)C(F)(F)F", "Percent Effect": -40.86},
      {"compound": "NC(=O)c1c(SCCN2CCCCC2)sc2c(O)cc(=O)[nH]c12", "Percent Effect": 1.518},
      {"compound": "O=C(N1CCCC(n2cncn2)C1)C1(c2cccc(F)c2)CCC1", "note": "(stereo not given)", "Percent Effect": -129.3},
      {"compound": "FC(F)(F)c1ccc(-c2cc(NC3CCNCC3)nc3[nH]ccc23)nc1", "Percent Effect": -115.3},
      {"compound": "Cc1noc(C)c1CS(=O)(=O)CC(=O)N1CCc2sccc2C1", "Percent Effect": -29.06},
      {"compound": "CN(Cc1cc(Cl)cc2cccnc12)CC1CCN(CCO)CC1", "Percent Effect": 88.36},
      {"compound": "CC[C@H]1CN(C(=O)CCn2c(C)cccc2=O)CC[C@@]1(C)O", "Percent Effect": -150.9},
      {"compound": "COc1ccc(COCC(O)CNC(=O)c2cc(C)oc2C)cc1", "note": "(stereo not given)", "Percent Effect": -54.86},
      {"compound": "CCN(C)CC1CCN(C(=O)Nc2ccc(C)cc2)C1", "note": "(stereo not given)", "Percent Effect": -13.91},
      {"compound": "CC(C)OC[C@H]1CCC[C@]12CN(C(=O)C1CCOCC1)CCO2", "Percent Effect": -62.83},
      {"compound": "COc1c(CNC2CCN(C(=O)C(C)C)CC2)c(C(C)C)nn1C", "Percent Effect": -79.75},
      {"compound": "c1cnn(C2CN(c3nc(-c4ccncc4)nc4c3CCC4)C2)c1", "Percent Effect": -81.86},
      {"compound": "CC(C)NC(=O)CN1CCCNCC1", "Percent Effect": -82.69},
      {"compound": "CC(=O)N1CCc2nc(-c3ccccc3)nc(NC(C)C)c2CC1", "Percent Effect": -31.72},
      {"compound": "Clc1ccc(CN2CCCC(Cn3cncn3)C2)c2ncccc12", "note": "(stereo not given)", "Percent Effect": 63.13},
      {"compound": "CCn1ncc(-c2cc(C(F)(F)F)nc(N3CCC(N)CC3)n2)c1C", "Percent Effect": 64.36},
      {"compound": "Cc1cc2nc(C(C)C)cc(N3CCC(O)CC3)n2n1", "Percent Effect": -114.9},
      {"compound": "N#Cc1cnc2c(F)cc(F)cc2c1NC1CCN(CC(N)=O)CC1", "Percent Effect": -21.61},
      {"compound": "Cc1ccc2c(n1)N(CCn1cccn1)CCN(CC1CC1)C2.O=C(O)C(F)(F)F.O=C(O)C(F)(F)F", "Percent Effect": 77.61},
      {"compound": "CCc1cc2c(N3CCCC(c4ccn[nH]4)C3)ncnc2s1", "note": "(stereo not given)", "Percent Effect": 10.63},
      {"compound": "CC(C)OCc1noc(C2CCCOC2)n1", "note": "(stereo not given)", "Percent Effect": -85.93},
      {"compound": "O=C(O)C(F)(F)F.O=C(c1ccncc1F)N1CC[C@@H]2CN(c3ncccn3)CCO[C@@H]2C1", "Percent Effect": -33.14},
      {"compound": "CSCc1ccc(C(=O)N2CCN(CC(C)O)CC2)cc1", "note": "(stereo not given)", "Percent Effect": -108.1},
      {"compound": "CC(C)(C)OC(=O)N1CCN(S(C)(=O)=O)C2(CCCCC2)C1", "Percent Effect": -78.85},
      {"compound": "Cc1nn(C)c(N2CCOCC2)c1CNCc1cccnc1", "Percent Effect": -102.1},
      {"compound": "c1ccc(OCCNCc2cccs2)nc1", "Percent Effect": -81.56},
      {"compound": "COc1ccc(CCNC(=O)NC2CCCC2)cc1OC", "Percent Effect": -80.35},
      {"compound": "CN(C)C(=O)N1CCCC2(CCN(Cc3ccc(Cl)c(F)c3)C2)C1", "note": "(stereo not given)", "Percent Effect": 40.95},
      {"compound": "COCc1cc(O)nc(C2CCCN(Cc3cccc(OC)c3)C2)n1", "note": "(stereo not given)", "Percent Effect": -102.5},
      {"compound": "CC(C)C(=O)N1CCC2(CCN2CC2CC2)C1.O=C(O)C(F)(F)F", "note": "(stereo not given)", "Percent Effect": -79.93},
      {"compound": "CCN1Cc2ccccc2N(C(=O)C2CCC2)CCC1=O", "Percent Effect": -10.23},
      {"compound": "CC1=N[C@@]2(CC[C@@H]3CN(CC(=O)N(C)C)C[C@@H]32)C(=O)N1CC1CC1.O=C(O)C(F)(F)F", "Percent Effect": -113.5},
      {"compound": "O=C(c1c(O)cnc2ccccc12)N1CCCSCC1", "Percent Effect": -75.93},
      {"compound": "COc1ccc(S(=O)(=O)N2Cc3c(CN(C)C)nn(C)c3C2)cc1.O=C(O)C(F)(F)F", "Percent Effect": 40.82},
      {"compound": "FC(F)(F)c1ccnc(N2CCC(c3nccn3CC3CC3)CC2)n1", "Percent Effect": -11.94},
      {"compound": "O=C(COc1cccc2c1CCC2=O)NCc1ccccc1Cl", "Percent Effect": -71.52},
      {"compound": "O=C(CSC1CCc2ccccc2NC1=O)NCc1ccccc1", "note": "(stereo not given)", "Percent Effect": -28.24},
      {"compound": "Cn1cc(CN2CCCC(CCc3ccc(F)c(F)c3)C2)cn1", "note": "(stereo not given)", "Percent Effect": 69.99},
      {"compound": "O=C(O)c1nc(SCc2ccc(F)cc2)ncc1Br", "Percent Effect": -159.2},
      {"compound": "Cc1csc2ncnc(N3CCCC(Cn4cc(C(C)(C)O)nn4)C3)c12", "note": "(stereo not given)", "Percent Effect": -82.82},
      {"compound": "CCS(=O)(=O)c1cccc(C(=O)Nc2cccc3c2C(=O)N(C)C3=O)c1", "Percent Effect": -74.2},
      {"compound": "Cc1cnn(CCNCc2ccc(F)cc2Cl)c1", "Percent Effect": -82.03},
      {"compound": "c1csc(CN2CCCN(c3ccc(Cn4ccnc4)cn3)CC2)c1", "Percent Effect": -41.75},
      {"compound": "Fc1cccc(C(NCc2ncc[nH]2)c2ccccc2)c1", "note": "(stereo not given)", "Percent Effect": 67.9},
      {"compound": "CCCSCC(=O)N1CCCC(CO)(CCC)C1", "note": "(stereo not given)", "Percent Effect": -200.5},
      {"compound": "Cc1n[nH]cc1CNC1(c2ccc(F)cc2)CCCC1", "Percent Effect": 82.35},
      {"compound": "O=C(c1ccc(F)cc1)N1CCOC(c2nc(-c3ncccn3)no2)C1", "note": "(stereo not given)", "Percent Effect": -155.2},
      {"compound": "COc1ccc(CN2CCCC2)cc1Oc1ccc2c(c1)CC(CN)O2", "note": "(stereo not given)", "Percent Effect": 87.78},
      {"compound": "NC(=O)c1cccnc1N1C[C@@H]2CC[C@H](C1)N(Cc1ccccn1)C2=O", "Percent Effect": -36.76},
      {"compound": "COCCN(C)C[C@@H]1CN(C(=O)C(C)(C)c2ccccc2)C[C@@H]1CO", "Percent Effect": 29.59},
      {"compound": "NCC1CCN(c2nc(C3CCCC3)nc3c2CCNCC3)C1", "note": "(stereo not given)", "Percent Effect": 93.21},
      {"compound": "NC(=O)c1ccc(N2CCCCC2)c(NC(=O)c2ccc(Br)cc2)c1", "Percent Effect": 70.21},
      {"compound": "Cn1cc(CN2CCOC3(CCCN(c4cccc(F)c4)C3)C2)cn1.O=C(O)C(F)(F)F.O=C(O)C(F)(F)F", "note": "(stereo not given)", "Percent Effect": -10.6},
      {"compound": "Cc1nnc(C(NS(=O)(=O)c2cc(F)c(C)cc2F)C(C)C)[nH]1", "note": "(stereo not given)", "Percent Effect": -26.37},
      {"compound": "COc1cccc(CNCCc2cccc(C(N)=O)c2)c1", "Percent Effect": -12.09},
      {"compound": "Cc1c(C(C)N)cnn1-c1cccc2ccccc12", "note": "(stereo not given)", "Percent Effect": 74.08},
      {"compound": "O=C(O)C(F)(F)F.c1cnc(N2CCC3(CC2)CN(CC2CC2)c2ccccc23)nc1", "Percent Effect": 85.9},
      {"compound": "O=C(NCC1CC1)c1nnc2ccc(Cl)cc2n1", "Percent Effect": 9.063},
      {"compound": "CC(=O)NCc1ccc(C(=O)N2CCCC(n3cncn3)C2)o1", "note": "(stereo not given)", "Percent Effect": -131.6},
      {"compound": "Cc1c(C)n(Cc2ccccn2)c2nc3c(c(N)c12)CCCCC3", "Percent Effect": 22.61},
      {"compound": "COc1ccc2[nH]cc(-c3ccnc(N4CCC(C)CC4)n3)c2c1", "Percent Effect": -185.2},
      {"compound": "O=C(NC(CN1CCCC1)c1ccccc1)c1c(O)cc(F)cc1F", "note": "(stereo not given)", "Percent Effect": -93.48},
      {"compound": "OC1=C2C(=Nc3n[nH]c(O)c3C2c2ccccc2Cl)CCC1", "note": "(stereo not given)", "Percent Effect": -169.8}
    ]}
  ]
}
